For 27 molecules, growth results are on record in PubChem BioAssay (NCI).

About 83,000 compounds went through this panel and 20% of them were active in at least one assay; those are over-represented in the sample as a whole.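 Activity criterion: percent growth below 10, measured after cells in 96-well plates were exposed to a single compound concentration for 48 hours.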 Values without a mark were called inactive. The source made the active and inactive calls.

Common to all, as to test: NCI-60 one-dose screen, 48 h (100 = growth as untreated, 0 = no growth, -100 = all killed)
Common to all, as to settings: 10 µM unless noted

Test [1] relates to HCT-15 colon.
Test [2] concerns HT29 colon.
Test [3] has as its system SNB-75 CNS.
Test [4] relates to SNB-19 CNS.
Test [5] deals with U251 CNS.
Test [6] has as its system PC-3 prostate.
In test [7] the test system is SK-MEL-5 melanoma.
Test [8] deals with UACC-62 melanoma.
In test [9] the test system is LOX IMVI melanoma.
The subject of test [10] is SK-MEL-28 melanoma.

In the case of `COc1cc(C2CC(c3ccccc3)=NN2C=O)ccc1Oc1ccnc2cc(Cl)ccc12` (stereo not given), the growth in test [1] is 59.3%; in test [2] it was 75.9%; in [3] it was 69.9%; in test [4] it was 71.2%; in test [5], 88.6%; in test [6], 31.4%. In addition, the growth in [7] was 1.25% (active); in [8], 54.3%; in [9] it was 56.6%; in test [10], 75.9%.

Consider `O=C1NN(C(=O)c2ccccc2)C(c2ccc(Cl)c(Cl)c2)=C/C1=C\c1ccccc1[N+](=O)[O-]`, for which the growth in test [1] was -28.1% [6.75 µM] (active); in [2], 4.99% [6.75 µM] (active); in [3], 25.1% [6.75 µM]; in test [4], 24.3% [6.75 µM]; in [5] it was 14.7% [6.75 µM]; in [6] it was 9.01% [6.75 µM] (active). Moreover, the growth in [7] is -65.4% [6.75 µM] (active); in test [8] it was -69% [6.75 µM] (active); in [9], -45.5% [6.75 µM] (active); in test [10], 27.8% [6.75 µM].

Regarding `CCN1CCN(Cc2ccc(NC(=O)Nc3ccc(-n4ccc5c(NC(=O)c6ccccc6)nccc54)cc3)cc2C(F)(F)F)CC1`, the growth was -6.13% (active) in [1]; -35.3% (active) in test [2]; -88.2% (active) in test [3]; -14% (active) in test [4]; -75.8% (active) in [5]; 54.6% in test [6]. The growth in [7] was -97.6% (active); in test [8] it was 41.3%; in test [9] it was -84.5% (active); in [10], -96.7% (active).

In the case of `Nc1c(C(=O)C[C@@H](N)CO)ccc2c1C(=O)CCO2`, the growth was 6.97% (active) in [1]; -3.16% (active) in test [2]; 86.2% in test [3]; 27.4% in test [4]; 16.7% in [5]; 57% in test [6]. Besides, the growth in [7] is 60.8%; in [8] it was 30.5%; in [9], -61.7% (active); in test [10], 39.1%.

Turning to `COc1ccc2[nH]cc(C3(c4c[nH]c5ccc(OC)cc45)C(=O)Nc4ccc(Cl)cc43)c2c1`, the growth in test [1] was 69.1%; in [2], 44.9%; in [3], 39.7%; in test [4], 82.3%; in [5], 72.2%; in test [6], 15%. For the same molecule, the growth in test [7] is 89.2%; in test [8], 73%; in test [9] it was 45%; in [10] it was 95.3%.

With `Fc1ccc(-c2cnc3nonc3n2)c(F)c1`, the growth is 78.3% in [1]; 113% in test [2]; 96.4% in [3]; 92.5% in test [4]; 111% in test [5]; 73.3% in test [6]. The growth in test [7] was 96.2%; in test [8] it was 87.6%; in [9] it was 93.1%; in test [10], 101%.

Take `COc1cc(Nc2ncccc2/C=C/C(=O)c2cc(OC)c(OC)c(OC)c2)cc(OC)c1OC`: the growth in test [1] was 74.2%; in test [2], 67.8%; in [3], 67.9%; in test [4], 80.2%; in test [5] it was 50.8%; in test [6], 74.1%. Moreover, the growth is 53.9% in [7], 65.8% in test [8], 17.1% in test [9] and 90.5% in test [10].

Regarding `C=C(COC(C)=O)[C@H]1CC/C(C)=C/CC/C(C)=C/CC[C@@]2(C)O[C@H]2C1`, the growth in test [1] is 96%; in [2], 108%; in [3] it was 109%; in [4], 106%; in [5], 98.3%; in test [6] it was 129%. For the same molecule, the growth in [7] is 108%; in [8], 99.6%; in test [9] it was 94.6%; in [10], 104%.

Consider `CS(=O)(=O)c1ccc(C(=O)N/N=C/c2ccc3c(c2)OCO3)cc1`, for which the growth in [1] was 100%; in test [2], 88.9%; in test [3], 94.4%; in [4], 98.5%; in test [5], 92.3%; in test [6], 92%. Also, the growth was 106% in [7], 98% in test [8], 96.5% in test [9] and 114% in test [10].

On to `CC(=O)NC1C(O[C@H]2C[C@H]3[C@@H]4CC=C5C[C@@H](O)CC[C@]5(C)[C@H]4CC[C@]3(C)[C@H]2[C@H](C)C(=O)CCC(C)C)OCC(O)C1O` (stereo not given in full), for which the growth in test [1] was 30.5%; in test [2] it was 36.8%; in test [3], 37.8%; in test [4], 57.5%; in test [5], 28%; in test [6], 26.5%. The growth in test [7] is 24.8%; in test [8], -20.3% (active); in test [9], 27.2%; in test [10] it was -14.3% (active).

As for `CC(=O)CC(c1ccc([N+](=O)[O-])cc1)c1c(O)c2ccccc2oc1=O` (stereo not given), the growth is 110% in [1]; 106% in test [2]; 81.7% in test [3]; 109% in test [4]; 104% in test [5]; 92% in test [6]. The growth in test [7] was 91.9%; in [8] it was 100%; in test [9], 101%; in test [10], 113%.

As to `O=C1c2cccc3cccc(c23)C(=O)N1CCCCCCCCCCN1C(=O)c2cccc3cccc(c23)C1=O`, the growth was 102% in test [1]; 106% in [2]; 80.8% in test [3]; 104% in test [4]; 100% in [5]; 103% in [6]. The growth in [7] is 102%; in [8] it was 99.8%; in test [9] it was 102%; in [10], 109%.

As for `CCOC(=O)Nc1ccc2nc(Sc3ccc(Cl)cc3)sc2c1`, the growth in test [1] is 25.5%; in test [2], 19.4%; in test [3] it was -12% (active); in test [4] it was 48.3%; in test [5], 36.1%; in test [6], 34.3%. The growth in test [7] is 6.76% (active); in [8], 33.8%; in test [9], 47.9%; in test [10] it was 38.1%.

Regarding `Nc1cc(C(=O)O)cc(C(=O)O)c1`, the growth was 111% in test [1]; 97.2% in [2]; 99.2% in test [3]; 111% in test [4]; 108% in [5]; 96.8% in test [6]. For the same molecule, the growth was 108% in test [7], 104% in [8], 115% in [9] and 115% in [10].

As to `COc1ccc(-c2conc2-n2nc(-c3ccccc3)nc2-c2ccccc2)cc1`, the growth was 107% in [1]; 102% in test [2]; 98.3% in [3]; 104% in test [4]; 106% in test [5]; 95.6% in test [6]. Besides, the growth in [7] is 101%; in test [8], 103%; in test [9], 92.6%; in test [10], 108%.

With `Cc1ccccc1NC(=O)c1sc2nc3c(cc2c1N)C(=O)CCC3`, the growth in test [1] was 32.8%; in test [2], 21.1%; in [3], 13.1%; in test [4], 46.1%; in [5] it was 49%; in [6] it was 30.3%. Moreover, the growth in [7] was 18.6%; in test [8] it was 36.9%; in [9], 47.4%; in test [10], 52.8%.

Take `CCCCCCCCCCCCCCCCCC(=O)OCCCCCCCCCCCCC`: the growth in test [1] was 108%; in test [2], 103%; in test [3] it was 104%; in test [4] it was 113%; in test [5], 108%; in [6], 102%. In addition, the growth in [7] was 114%; in test [8] it was 113%; in test [9], 103%; in test [10], 125%.

On to `O=C(CSc1nc2c(n1Nc1ccccc1)-c1ccccc1SC2)Nc1nccs1`, for which the growth in test [1] is 87.5%; in test [2], 102%; in test [3], 69.7%; in test [4], 99.4%; in test [5], 93.8%; in test [6], 78.8%. The growth in [7] is 101%; in test [8], 83.3%; in test [9], 97.1%; in test [10], 112%.

`O=S1(=O)NCCCN1CCNc1nccc(-c2c(-c3cccc(O)c3)nc3sccn23)n1`: the growth is 95.5% in [1]; 56.2% in test [2]; 37.9% in test [3]; 119% in test [4]; 77.4% in test [5]; 106% in test [6]. The growth is 74.2% in test [7], -6.85% (active) in test [8], 20.1% in [9] and 24% in test [10].

Take `CN(C)c1ccc(/C=C\c2cccc[n+]2C)cc1`: the growth in test [1] is 104%; in [2], 34.4%; in test [3], 70.1%; in test [4], 31.8%; in [5], 33%; in test [6], 11%. Also, the growth is 24.2% in test [7], 81.3% in test [8], 50% in test [9] and 56.6% in test [10].

Take `CN1C(=O)N(C)C2C1NN=c1s/c(=C\c3ccc(Br)cc3)c(=O)n12` (stereo not given): the growth in [1] is 22.8%; in test [2], 10.7%; in [3], 11.4%; in [4], 34.9%; in test [5], 29.3%; in [6], 18.3%. The growth in [7] is 14%; in [8], 27.9%; in [9], 35.8%; in test [10], 71.1%.

`c1ccc(-c2nnn(-c3ccccc3)n2)cc1`: the growth in [1] was 114%; in test [2], 104%; in [3] it was 90.4%; in test [4], 101%; in [5], 99.1%; in test [6] it was 103%. In addition, the growth in [7] is 104%; in test [8], 94.1%; in test [9], 116%; in test [10] it was 110%.

For the molecule `CC(=O)c1ccc(N2C(=O)c3ccc(Oc4ccccc4)cc3C2=O)cc1`, the growth in test [1] was 111%; in test [2], 104%; in [3] it was 108%; in [4], 105%; in test [5], 108%; in test [6], 91.2%. Also, the growth was 103% in test [7], 98.9% in [8], 103% in [9] and 111% in test [10].

Regarding `C/C(=N\NC(=O)CSc1nc2ccccc2c(=O)n1CCc1ccc(S(N)(=O)=O)cc1)c1ccc(Br)cc1`, the growth is 94.7% in test [1]; 44.7% in test [2]; 84.7% in test [3]; 63.9% in test [4]; 8.33% (active) in [5]; 44.9% in [6]. Besides, the growth was 61.5% in test [7], 79% in [8], 63.3% in test [9] and 79.7% in test [10].

Consider `O=C(N/N=C\c1cc(Br)ccc1O)c1ccncc1`, for which the growth is 21.4% in [1]; 36.3% in test [2]; 76.4% in test [3]; 53.7% in [4]; 28.6% in [5]; 48.3% in test [6]. Besides, the growth in [7] is 39.8%; in [8], 1.24% (active); in test [9], 18%; in test [10] it was 45.8%.

As to `Nc1c(C(=O)Nc2cccc(Cl)c2)sc2nc3c(cc12)C(=O)CCC3`, the growth is 32.4% in test [1]; 23.9% in test [2]; 25.9% in test [3]; 38.2% in test [4]; 46.4% in test [5]; 29.1% in test [6]. The growth is 27.2% in test [7], 43.7% in test [8], 46.1% in [9] and 51.4% in test [10].

As for `Cc1cc(N)cc(C)c1-c1c(Br)cc(N)cc1Br`, the growth in test [1] was 32%; in test [2], 9.08% (active); in [3], 2.44% (active); in [4], 37.4%; in test [5], 22.2%; in [6] it was 23.2%. Also, the growth in test [7] was 21%; in [8], 48.9%; in test [9] it was 16%; in test [10], 44.5%.
